Laboratory results as given in PubChem BioAssay (NCI).
About 83,000 compounds went through this panel and 20% of them were active in at least one assay; those are over-represented in the sample as a whole.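 Note: values are percent growth. 100 is the growth of untreated cells, values between 100 and 0 indicate rising inhibition; between -100 and 0 indicates cell death.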 Unmarked numbers belong to inactive results. Calls of active or inactive are those of the source. How the source made its calls: active means growth percent below 10; inactive means the rest.

Tests used:
Experiment in all cases: NCI-60 one-dose screen, 48 h (100 = growth as untreated, 0 = no growth, -100 = all killed)
Details in all cases: 10 µM unless noted
NCI-H23 lung = system: NCI-H23 lung
NCI-H226 lung = system: NCI-H226 lung
NCI-H322M lung = system: NCI-H322M lung
HOP-62 NSCLC = system: HOP-62 NSCLC
NCI-H460 lung = system: NCI-H460 lung
HOP-92 NSCLC = system: HOP-92 NSCLC
NCI-H522 lung = system: NCI-H522 lung
A549/ATCC NSCLC = system: A549/ATCC NSCLC
786-0 renal = system: 786-0 renal
COLO 205 colon = system: COLO 205 colon
DU-145 prostate = system: DU-145 prostate
K-562 leukemia = system: K-562 leukemia
MALME-3M melanoma = system: MALME-3M melanoma
MDA-MB-231 breast = system: MDA-MB-231 breast
RXF 393 renal = system: RXF 393 renal
SF-268 CNS = system: SF-268 CNS
SF-295 CNS = system: SF-295 CNS
SF-539 CNS = system: SF-539 CNS
UACC-257 melanoma = system: UACC-257 melanoma
M14 melanoma = system: M14 melanoma

Structure (SMILES)	growth (NCI-H23 lung)	growth (NCI-H226 lung)	growth (NCI-H322M lung)	growth (HOP-62 NSCLC)	growth (NCI-H460 lung)	growth (HOP-92 NSCLC)	growth (NCI-H522 lung)	growth (A549/ATCC NSCLC)	growth (786-0 renal)	growth (COLO 205 colon)	growth (DU-145 prostate)	growth (K-562 leukemia)	growth (MALME-3M melanoma)	growth (MDA-MB-231 breast)	growth (RXF 393 renal)	growth (SF-268 CNS)	growth (SF-295 CNS)	growth (SF-539 CNS)	growth (UACC-257 melanoma)	growth (M14 melanoma)
C#CCOc1ccccc1/C=N/Nc1nc(-c2ccc(Cl)cc2)cs1	83.3%	82.8%	90.6%	96%	97.7%	88.2%	87.8%	101%	102%	109%	104%	86.2%	97.2%	86.4%	102%	98.9%	109%	89.5%	102%	94%
C/C(=C(\c1ccc(O)cc1)c1ccc(OCCN2CCCCCC2)cc1)c1ccc(Cl)cc1	-80.3% (active)	-64.1% (active)	-18.9% (active)	-82.5% (active)	-55.9% (active)	-86.8% (active)	-86.9% (active)	-72.4% (active)	-77.4% (active)	-63.4% (active)	-86.4% (active)	5.91% (active)	-80.3% (active)	-85% (active)	-87.4% (active)	-62.5% (active)	-93.7% (active)	-91.8% (active)	-81.8% (active)	-86.5% (active)
CCOC(=O)c1c(NCC(=O)Nc2cccc([N+](=O)[O-])c2)sc(C(C)=O)c1C	-40.7% (active)	-61.3% (active)	95%	7.61% (active)	-29% (active)	-24.7% (active)	-32% (active)	-13.5% (active)	-15% (active)	-42.9% (active)	-13.9% (active)	8.15% (active)	-21.8% (active)	10.3%	-86.5% (active)	-17.6% (active)	-11.7% (active)	-28.8% (active)	-11.9% (active)	-81.7% (active)
Cc1ccc(C(=O)Nc2ccc(CNCCN3CCOCC3)c(C(F)(F)F)c2)cc1C#Cc1cnc2cccnn12	21.5%	20.5%	47.9%	15.4%	18.9%	-11.9% (active)	4.82% (active)	19.2%	14.2%	-18.8% (active)	33.5%	5.07% (active)	-44.6% (active)	-18.5% (active)	-54.2% (active)	15.6%	-24.7% (active)	-69.3% (active)	-45.3% (active)	-7.89% (active)
N#Cc1c(-c2cccs2)cc(-c2cnccn2)nc1SCC(=O)N/N=C/c1ccc(Cl)cc1	100%	98.1%	99.3%	99.1%	103%	89.4%	93.7%	94.6%	93.9%	115%	104%	96.7%	115%	94.9%	92.2%	102%	98.7%	100%	110%	111%
CCNCCOc1ccc(/C(=C(/CC)c2ccc(Cl)cc2)c2ccc(OCCCN(C)C)cc2)cc1	-87.3% (active)	-66.4% (active)	-95.4% (active)	-80.1% (active)	-74.2% (active)	-74.6% (active)	-76.7% (active)	-60.9% (active)	-86% (active)	-82.3% (active)	-91.7% (active)	0.0244% (active)	-85.1% (active)	-87.2% (active)	-92.1% (active)	-66.7% (active)	-85.8% (active)	-93.9% (active)	-82.8% (active)	-86.9% (active)
COc1cc2cc(Oc3ccc(NC(=O)c4cc(C(F)(F)F)cc(C(F)(F)F)c4)cc3)c(C)nc2cc1OCCN1CCOCC1	66.9%	70.3%	98%	88.6%	61.6%	44.8%	58.1%	61.4%	25.3%	66.7%	87.1%	26.5%	69.7%	75.7%	1.66% (active)	72.6%	29.7%	59.4%	57.3%	60.5%
Cn1c(SCC(=O)c2ccc(F)cc2)nc2ccccc2c1=O	84.5%	93%	99.8%	93.6%	101%	61.3%	83.9%	104%	96.8%	123%	98%	76.4%	109%	91.7%	108%	99%	97.9%	98.2%	107%	95.8%
